Here are results for 56 compounds from PubChem BioAssay AID1645860 (Buhrlage Lab, Dana-Farber Cancer Institute and Novartis …, 2021).

About 2,500 (5.3%) of roughly 47,000 compounds were called active. The list comes from a sample in which actives are over-represented; it also holds similar structures and randomly drawn compounds. Values without a mark were called inactive. Rule as the data show it: active = inhibition above about 30%; inactive = the rest.

In this assay the target is Ubiquitin carboxyl-terminal hydrolase 30 (Homo sapiens) (UniProt Q70CQ3). Put plainly: blocks human USP30 ubiquitin-rhodamine cleavage (AID 1645860). The note with it: purified USP30, Ub-rhodamine cleavage fluorescence; at 25 µM; active compounds read high.
Chain of Ubiquitin carboxyl-terminal hydrolase 30 (Homo sapiens) (Q70CQ3 whole entry, looked up): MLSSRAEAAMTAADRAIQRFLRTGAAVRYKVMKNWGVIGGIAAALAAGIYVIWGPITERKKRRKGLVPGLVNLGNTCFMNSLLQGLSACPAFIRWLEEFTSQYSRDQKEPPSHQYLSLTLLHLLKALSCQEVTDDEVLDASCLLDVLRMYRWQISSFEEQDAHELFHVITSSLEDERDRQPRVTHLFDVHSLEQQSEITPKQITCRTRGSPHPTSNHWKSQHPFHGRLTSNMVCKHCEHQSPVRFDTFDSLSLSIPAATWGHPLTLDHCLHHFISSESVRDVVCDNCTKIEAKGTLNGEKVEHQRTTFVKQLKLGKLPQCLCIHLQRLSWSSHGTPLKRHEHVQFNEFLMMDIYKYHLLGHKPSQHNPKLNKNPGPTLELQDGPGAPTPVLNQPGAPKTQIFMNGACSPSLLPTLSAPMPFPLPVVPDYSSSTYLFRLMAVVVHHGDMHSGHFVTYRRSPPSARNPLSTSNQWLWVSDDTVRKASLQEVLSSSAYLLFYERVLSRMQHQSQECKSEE
As a reminder, the inhibition is the drop in the measured response relative to a control, in per cent. Turning to `CCOc1nc2cccnc2n(CC(=O)Nc2ccc(F)cc2F)c1=O`, the inhibition is -13%.

For `Nc1ccc(C(=O)OCC(=O)NC2CCCc3ccccc32)cc1[N+](=O)[O-]` (stereo unspecified), the inhibition is 31.6% (active).

In the case of `CC(C)c1ccc(NC(=O)C[n+]2cc(-c3ccc(F)cc3)n3c2CCC3)cc1`, the inhibition is 41.8% (active).

As to `O=C(COC(=O)c1ccc(F)cc1)NC1CCCc2ccccc21` (stereo unspecified), the inhibition was -8.55%.

With `COCCn1cnc2c(-c3ccccc3)cn(CC(=O)NCc3ccccc3)c2c1=O`, the inhibition is -28.3%.

Regarding `O=C(NCc1cccnc1-c1ccc(F)cc1)C1CCC1`, the inhibition is 21.3%.

As to `CC1CCN(S(=O)(=O)N2CCCC(C(=O)Nc3cc(F)ccc3F)C2)CC1` (stereo unspecified), the inhibition is 18.2%.

Consider `O=C(Nc1ccc(N2CCN(C3CCCC3)C2=O)nc1)c1cccnc1`, for which the inhibition was -14.2%.

As for `O=c1c2[nH]c3ccc(Cl)cc3c2ncn1Cc1cccnc1`, the inhibition is -14.2%.

For the compound `COc1ccc(-c2nc(-c3nnn(Cc4cccc(F)c4)c3C)no2)cc1`, the inhibition is 8.22%.

Consider `COc1ccc(C)cc1NC(=O)Cn1c(=O)nc(N(C)c2ccccc2)c2ccccc21`, for which the inhibition was 0.767%.

As for `O=C(Cn1c(=O)n(Cc2ccc3c(c2)OCO3)c(=O)c2cccnc21)Nc1ccc(F)cc1`, the inhibition was 21.5%.

With `CN1C(=O)c2ccccc2C(C(=O)N2CCc3ccccc3C2)C1c1cccs1` (stereo unspecified), the inhibition is 25%.

Regarding `COc1ccccc1CCNC(=O)c1cccc(N2C(=O)C(C)(C)CS2(=O)=O)c1`, the inhibition is -7.58%.

For the compound `Cc1ccc(N2CCn3c(nc4ccccc43)C2)cc1NS(C)(=O)=O`, the inhibition was -304%.

Turning to `Cc1cc(=O)n(CC(=O)NCc2ccccc2)c(N2CCCC2)n1`, the inhibition was 0.241%.

For the compound `Cc1ccc(Nc2nc(C(=O)NCCN3CCCCC3C)cc3occc23)cc1Cl` (stereo unspecified), the inhibition is -102%.

`CC(C)(C)C(=O)N1CCC2(COCc3cnc(NCc4ccco4)nc32)C1` (stereo unspecified): the inhibition was 2.12%.

As to `CNC(=O)N1CCC(n2c(C)nc(C(=O)Nc3cccc(OC)c3)c2C)CC1`, the inhibition was 2.54%.

`Cc1cc(F)ccc1NC(=O)c1cc(C2CC2)n2nccc2n1`: the inhibition was -33.1%.

Take `O=C(NC1CCCCCC1)c1nc(Cn2cnc3ccccc3c2=O)no1`: the inhibition was 9.85%.

As for `Cc1ccc(-c2noc(-c3cccc(OCC(=O)N(C)C)c3)n2)cc1`, the inhibition was 53.1% (active).

Regarding `CCOc1ncccc1C(=O)OCC(=O)c1ccc2c(c1)-c1ccccc1C2`, the inhibition is -153%.

As for `Cc1ccc(NC(=O)C(OC(=O)c2ccc(S(=O)(=O)N3CCCC3)cc2)c2ccccc2)cc1` (stereo unspecified), the inhibition is 0.818%.

For `COc1ccc(CN[C@H]2[C@H](O)[C@H](O)C[C@@H]2c2ccccc2)cn1`, the inhibition is -17.6%.

Consider `C/C(=C(\NC(=O)c1ccccc1)C(=O)NCc1ccccc1)c1ccc(C)cc1`, for which the inhibition was -4.27%.

On to `CCOc1ccc(C(=O)C[n+]2cc(-c3ccccc3)n3c2CCC3)cc1`, for which the inhibition was 30.3% (active).

Regarding `Cc1ccc(S(=O)(=O)CC(=O)Nc2sc(C)c(C)c2C(N)=O)cc1`, the inhibition is -97.7%.

As to `CN(C)C(=O)C1CN(C(=O)c2n[nH]c3c2CCCC3)CC12CCOCC2` (stereo unspecified), the inhibition was -5.3%.

In the case of `O=C(CSc1nccn1C1CCCCC1)Nc1ccccc1F`, the inhibition is 24.6%.

For `CSCC[C@H](NC(=O)N1CCn2c1nc1ccccc12)C(=O)NCc1ccc2c(c1)OCO2`, the inhibition is 43.3% (active).

As for `Cc1ccccc1-c1nc(-c2cn(CC(=O)Nc3ccccc3)cn2)no1`, the inhibition was -44.4%.

`Cc1ccccc1NC(=O)Cc1csc2nc(-c3ccc(F)cc3)cn12`: the inhibition is 88.4% (active).

Take `Cc1cnc(N2CCC3(CC(=O)N(c4cccnc4)C3)C2)nc1` (stereo unspecified): the inhibition is -20.9%.

`Cc1ccc(CNC(=O)c2cnn3c4c(cnc23)C(=O)CCC4)cc1`: the inhibition is -12.6%.

On to `Cc1cc(NC(=O)COC(=O)c2cccc(C)c2O)ccc1Br`, for which the inhibition is 6.49%.

For the compound `O=C(Nc1cccc(S(=O)(=O)N2CCCCCC2)c1)c1ccc(N2CCOCC2)c([N+](=O)[O-])c1`, the inhibition is 47.3% (active).

As for `Cn1c(=O)c2c(ncn2CC(=O)OCc2cccc([N+](=O)[O-])c2)n(C)c1=O`, the inhibition is 13.8%.

`COc1cc(C)c(CN2CCC(c3cc(=O)[nH]c(C)n3)C2)cc1C` (stereo unspecified): the inhibition is 8.61%.

With `CCc1nc(-c2ccc(-n3cc(C(=O)NCc4nc5ccc(C)cc5[nH]4)c(C)n3)cc2)no1`, the inhibition is 8.95%.

On to `Cc1ccc(-n2cc(-c3noc(C(=O)Nc4ccc(F)cc4C)n3)nn2)cc1`, for which the inhibition is 36.9% (active).

Regarding `Cc1nc2ccccc2c(=O)n1CC(=O)N1CCCc2ccccc21`, the inhibition was 17.4%.

As to `COc1ccccc1NC(=O)C1=C(C)Nc2ncnn2C1c1ccc(C)o1` (stereo unspecified), the inhibition is -6.73%.

For `O=C(O)/C(=C\c1ccc(Br)cc1)NC(=O)c1ccco1`, the inhibition is -0.242%.

Regarding `COc1ccc(NC(=O)CSc2cn(CC(=O)N3CCCC3)c3ccccc23)cc1`, the inhibition was 18.7%.

As for `Cc1nc(-c2ccc(C(=O)NCc3ccc4c(c3)OCO4)cc2)cs1`, the inhibition was 46.2% (active).

As for `Cc1ccc(NC(=O)c2ccc3c(c2)N(S(C)(=O)=O)CC3)cc1C`, the inhibition is -53.8%.

Take `Cc1ccc(CNC(=O)c2ccc(-c3cncnc3)nc2)cc1C`: the inhibition was -42.8%.

Take `N#Cc1ccccc1Cn1c(=O)n(CCCC(=O)NCc2ccc(F)cc2)c(=O)c2ccccc21`: the inhibition is 20.9%.

As to `CC(C)=CCC(O)C1=CC(=O)c2c(O)ccc(O)c2C1=O` (stereo unspecified), the inhibition is 74.5% (active).

As to `O=C(COc1ccc2oc3c(c2c1)CCCC3)Nc1ccccn1`, the inhibition is 48.3% (active).

For the compound `CSc1ccccc1NC(=O)c1ccc(N2CCCC2)nn1`, the inhibition was 77.3% (active).

`CC(C)CN1[C@H]2CCN(C(=O)c3ccccc3)CC[C@@H]2Oc2ccccc2S1(=O)=O`: the inhibition is 16.5%.

For the compound `Cc1ccc(Cc2nnc(C(=O)NC(C)c3ccccc3)o2)cc1` (stereo unspecified), the inhibition is -0.465%.

As for `CCN1CCCCC12Cc1ccccc1CN(S(C)(=O)=O)C2` (stereo unspecified), the inhibition was 1.88%.

For the compound `Cc1cc(NC2CCCCC2)n2ncc(-c3ccccc3Cl)c2n1`, the inhibition is -16.5%.
